# Source: publication PMC4336329 (PLoS ONE, 2015)
# Among all 310,000 compounds or so, about 14,000 (4.5%) showed an effect of 50% or more. The effect is printed as a negative number. The full list was thinned out, with strong results kept by preference.
# Molecular target: human ether-à-go-go-related gene (hERG) potassium channel (human, UniProt Q12809)
# Test: primary screen, population patch clamp on CHO cells stably expressing hERG; higher = less effect of the substance
# 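Further: peak tail current of the secondary pulse compared with the same well before compound.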
# Sequence of human ether-à-go-go-related gene (hERG) potassium channel (Q12809 whole entry, looked up): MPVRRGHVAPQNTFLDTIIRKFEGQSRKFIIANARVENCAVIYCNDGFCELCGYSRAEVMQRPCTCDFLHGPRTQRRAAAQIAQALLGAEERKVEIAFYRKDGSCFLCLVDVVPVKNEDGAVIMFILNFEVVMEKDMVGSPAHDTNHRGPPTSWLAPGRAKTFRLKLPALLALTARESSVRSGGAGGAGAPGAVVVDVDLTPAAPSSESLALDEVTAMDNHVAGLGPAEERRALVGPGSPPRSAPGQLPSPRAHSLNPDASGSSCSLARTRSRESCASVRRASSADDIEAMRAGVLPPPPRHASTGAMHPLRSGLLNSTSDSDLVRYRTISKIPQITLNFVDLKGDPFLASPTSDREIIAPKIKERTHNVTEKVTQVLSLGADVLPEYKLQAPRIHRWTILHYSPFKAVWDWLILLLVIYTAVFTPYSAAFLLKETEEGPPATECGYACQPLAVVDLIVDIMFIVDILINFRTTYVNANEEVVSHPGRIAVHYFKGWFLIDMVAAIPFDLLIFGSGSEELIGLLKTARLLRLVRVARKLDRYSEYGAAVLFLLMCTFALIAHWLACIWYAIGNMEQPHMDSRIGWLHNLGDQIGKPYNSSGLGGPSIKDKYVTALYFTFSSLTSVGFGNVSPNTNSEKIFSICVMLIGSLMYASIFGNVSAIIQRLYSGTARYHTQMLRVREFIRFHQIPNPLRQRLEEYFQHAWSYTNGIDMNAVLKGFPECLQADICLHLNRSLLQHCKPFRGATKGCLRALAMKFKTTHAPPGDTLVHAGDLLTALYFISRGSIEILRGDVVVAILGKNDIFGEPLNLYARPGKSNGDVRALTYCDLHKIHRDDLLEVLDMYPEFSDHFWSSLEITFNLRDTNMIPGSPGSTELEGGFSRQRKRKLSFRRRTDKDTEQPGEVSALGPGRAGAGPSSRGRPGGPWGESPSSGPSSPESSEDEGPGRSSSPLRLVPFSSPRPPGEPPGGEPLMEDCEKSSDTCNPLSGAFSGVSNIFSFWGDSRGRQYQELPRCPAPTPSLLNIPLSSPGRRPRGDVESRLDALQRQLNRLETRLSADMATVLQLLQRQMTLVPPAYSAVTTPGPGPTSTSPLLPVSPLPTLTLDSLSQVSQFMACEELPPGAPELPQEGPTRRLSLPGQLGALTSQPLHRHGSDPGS
row,Compound,"hERG current change (%, negative = inhibition) at 10uM"
1,COc1ccccc1N1CCN(CC(O)c2ccc3cc[nH]c3c2)CC1 (centres unmarked),-69.3%
2,Cc1ccc2c(c1)N(CCC(=O)NCCCN1CCCC1)C(=O)C(C)O2 (centres unmarked),22.4%
3,c1ccc(Cn2c3ccccc3c3nnc(SCCN4CCCCC4)nc32)cc1,-67.7%
4,Cn1ncc2c(NCc3ccccc3)ncnc21,-11%
5,CC1CCCC(C)N1C(=C(Cl)Cl)C(=C1SCCS1)[N+](=O)[O-] (centres unmarked),16.7%
6,CCCCCOC(=O)Cc1c(O)c2ccccc2[nH]c1=O,12.8%
7,CCOC(=O)c1cc(CC)sc1/N=C/C1C(=O)CCCC1=O,10.9%
8,COc1cc(C(=O)Nc2c(C(=O)N3CCOCC3)oc3ccccc23)cc(OC)c1OC,-10%
9,CN1CCN(c2ccc(Cl)cc2NC(=O)c2ccc([N+](=O)[O-])cc2)CC1,-10.6%
10,COc1ccc(C(=O)/C=C/NCc2ccc(C)cc2)cc1,-17.2%
11,O=C(NCCc1csc(-c2cccnc2)n1)c1cccc(Cl)c1,-17.7%
12,O=C(Nc1ccccc1F)c1ccc(CN2CCc3ccccc3C2)cc1,13.7%
13,Cc1nc2ccccc2c(=O)n1/N=C/c1ccc(O)cc1,10.9%
14,NC1=NC[C@@H](Cc2ccc(O)cc2)N1CCc1cccc(F)c1,5.43%
15,CCc1ccc2c(CSc3nnnn3C)cc(=O)oc2c1,-68.1%
16,N#CC1=C(N)SC(N)=C(C#N)C1CCc1ccccc1,26.4%
17,c1cc(C2CCN(Cc3nc(-c4ccc5c(c4)OCO5)no3)CC2)ccn1,-19.7%
18,CCCCOc1ccc(C(=O)N2CCN(CC(=O)Nc3ccc(C)cc3)CC2)cc1OC,-47.1%
19,Cc1c(C(=O)N2CCN(c3ccccc3)CC2)sc2ncnc(N3CCN(c4ccccn4)CC3)c12,-35.1%
20,O=c1cc(-c2ccccc2)nc(N2CCCCC2)[nH]1,-13.7%
21,O=C(NCC1CC1)c1cc(-c2ccccc2)nn1CC1CC(c2cccc([N+](=O)[O-])c2)=NO1 (centres unmarked),-60.8%
22,CC(=O)N1CCN(C(=O)CCc2nc3sc4c(c3c(=O)[nH]2)CCCC4)CC1,5.61%
23,COc1ccc(S(=O)(=O)Nc2ccc(S(=O)(=O)NCC3CCCO3)cc2)cc1 (centres unmarked),6.4%
